For assay [1], the target named is Calcium and integrin-binding protein 1 (Homo sapiens) (UniProt Q99828). Put plainly: Primary qHTS for Identification of Calcium Integrin Binding Protein 1 (CIB1) Competitor (AID 1508620).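 Note: GST tagged CIB1 binding a fluorescein labelled alphaIIb integrin peptide tracer; top concentration of the series differs between compounds.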 Summed up:
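CIB1-GST (1 uM final) and compound incubated 15 min at room temperature before adding FITC-alphaIIb peptide tracer (100 nM final). Competition for binding read by fluorescence polarization (ex 480, em 540) after another 15 min at room temperature.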
On the technique in general: qHTS replaces the single test concentration by a dilution series.

Assay [2] addresses Cytochrome P450 2D6 (Homo sapiens) (UniProt P10635). Put plainly: Cytochrome P450 family 2 subfamily D member 6 (CYP2D6) small molecule antagonists: luciferase biochemical (cell-free) qHTS assay (AID 1645840; active = well fitted curve in the direction sought with a large enough effect in the repeat runs; an effect the other way counts as inactive or inconclusive; note: nearly all actives have a fitted effect of over 55% in size; note: potency is the fitted concentration of half-maximal effect). An outline of the steps: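 P450-Glo CYP2D6 system: proluciferin substrate converted by enzyme to luciferin, read by luminescence proportional to activity. Enzyme-substrate mix with compound 10 min at room temperature, then NADPH regeneration 1 h before detection reagent.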

For assay [3], the target named is Cytochrome P450 2C9 (Homo sapiens) (UniProt P11712). Description: Cytochrome P450 family 2 subfamily C member 9 (CYP2C9) small molecule antagonists: luciferase biochemical (cell-free) qHTS assay (AID 1645842; active = well fitted curve in the direction sought with a large enough effect in the repeat runs; an effect the other way counts as inactive or inconclusive; note: nearly all actives have a fitted effect of over 55% in size; note: potency is the fitted concentration of half-maximal effect). Summed up:
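P450-Glo CYP2C9 system: proluciferin substrate with enzyme in mix containing 0.4% BSA, 10 min at room temperature, then NADPH regeneration solution added and incubated 1 h at 37C. Detection reagent stopped reaction; luminescence read after 20 min as RLU.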

Assay [4] is described as follows: Primary qHTS for inhibitors of nuclear receptor binding SET domain protein 2 (NSD2) in an isogenic RCH-ACV NSD2 p.E1099K mutant (9B) (AID 1645876). Note: nearly all actives have a fitted effect of over 70% in size. Note: potency is the fitted concentration of half-maximal effect.

“And” between values parts separate entries of the source, which are not always exact repeats. Identical values can stand only once. Inconclusive results are not listed. Unmarked numbers belong to inactive results. The source made the active and inactive calls. Unless noted, calls come from the whole dose curve; as a rule, active = well fitted curve in the direction sought with a large enough effect; inconclusive = small, poorly fitted or top-dose-only effect, or another doubt; inactive = no such curve, though single readings can be large; an effect the other way counts as inactive or inconclusive.
% is set by controls: 0 for no effect and ±100 for the full control effect.

Sequence of Calcium and integrin-binding protein 1 (Homo sapiens) (Q99828 whole entry, looked up): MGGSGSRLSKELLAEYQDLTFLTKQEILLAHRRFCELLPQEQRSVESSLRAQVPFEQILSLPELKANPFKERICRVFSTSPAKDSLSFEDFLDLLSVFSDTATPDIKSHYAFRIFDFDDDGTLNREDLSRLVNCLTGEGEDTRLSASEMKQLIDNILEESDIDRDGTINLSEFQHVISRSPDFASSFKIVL
Sequence of Cytochrome P450 2C9 (Homo sapiens) (P11712 whole entry, looked up): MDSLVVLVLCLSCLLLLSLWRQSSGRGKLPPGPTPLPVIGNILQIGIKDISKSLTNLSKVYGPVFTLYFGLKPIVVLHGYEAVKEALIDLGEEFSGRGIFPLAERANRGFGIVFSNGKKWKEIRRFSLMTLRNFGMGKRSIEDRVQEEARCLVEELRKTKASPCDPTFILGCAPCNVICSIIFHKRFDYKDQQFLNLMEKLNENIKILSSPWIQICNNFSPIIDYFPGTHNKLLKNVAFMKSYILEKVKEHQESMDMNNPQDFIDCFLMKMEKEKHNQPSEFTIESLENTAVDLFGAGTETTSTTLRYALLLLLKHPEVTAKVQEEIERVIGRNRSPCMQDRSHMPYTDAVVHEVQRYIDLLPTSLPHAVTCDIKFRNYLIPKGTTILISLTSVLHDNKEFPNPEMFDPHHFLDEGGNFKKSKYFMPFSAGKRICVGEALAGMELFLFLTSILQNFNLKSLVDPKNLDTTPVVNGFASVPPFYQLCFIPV
Sequence of Cytochrome P450 2D6 (Homo sapiens) (P10635 whole entry, looked up): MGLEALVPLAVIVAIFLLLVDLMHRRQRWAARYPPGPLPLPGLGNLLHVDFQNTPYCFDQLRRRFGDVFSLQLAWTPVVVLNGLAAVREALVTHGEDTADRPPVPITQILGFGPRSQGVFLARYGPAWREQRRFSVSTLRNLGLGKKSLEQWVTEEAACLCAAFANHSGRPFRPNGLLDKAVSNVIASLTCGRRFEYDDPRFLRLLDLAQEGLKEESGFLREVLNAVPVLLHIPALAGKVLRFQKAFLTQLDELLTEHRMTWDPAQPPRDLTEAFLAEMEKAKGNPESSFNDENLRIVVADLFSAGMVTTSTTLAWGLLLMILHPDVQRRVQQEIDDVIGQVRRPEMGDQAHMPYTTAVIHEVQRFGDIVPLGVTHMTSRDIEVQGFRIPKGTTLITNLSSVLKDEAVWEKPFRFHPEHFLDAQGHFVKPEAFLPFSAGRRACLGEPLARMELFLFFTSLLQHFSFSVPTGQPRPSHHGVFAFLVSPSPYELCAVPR

In the case of `COc1cc(N2CCOCC2)ccc1Nc1ncc(Cl)c(Nc2ccccc2NS(C)(=O)=O)n1`, the Potency result in assay [1] and in assay [3] was “inactive” in each case. In addition, the Potency in assay [2] was 15.1 µM (active); in assay [4] it was 1.15 µM (active).
On to `CC(=O)N1CCN(C(=O)Cc2ccc(Nc3ncc(F)c(Nc4ccc(C(=O)Nc5ccccc5Cl)cc4)n3)cc2)CC1`, for which the Potency entry in assay [1] and in assay [2] was “inactive” each time. The Potency is 0.477 µM (active) in assay [3] and 1.63 µM (active) in assay [4].
In the case of `CCCCCCOc1cc2c(cc1N(C)c1ncc(C(=O)O)cn1)C(C)(C)CCC2(C)C`, the Potency entry in assay [1], in assay [3] and in assay [4] was “inactive” throughout. The Potency in assay [2] was 10.7 µM (active).
For the molecule `O=[N+]([O-])c1cccc2[nH]c(CNc3nc(N4CCOCC4)nc4c3ncn4-c3ccsc3)nc12`, the Potency entry in assay [1] and in assay [2] was “inactive” each time. Moreover, the Potency in assay [3] is 0.952 µM (active); in assay [4], 0.0649 µM (active).
For `CC(C)(C)NCCCNC(=O)c1cccc(Br)c1`, the Potency entry in assay [1], in assay [3] and in assay [4] was “inactive” each time. Besides, in assay [2], the Potency was 0.849 µM (active).
Consider `O=C(/C=C/c1cccc(S(=O)(=O)Nc2ccccc2)c1)NO`, for which the Potency result in assay [1] was “inactive”. For the same molecule, the Potency in assay [2] is 21.3 µM (active); in assay [3], 10.7 µM (active); in assay [4] it was 356 nM (active) and 296 nM (active).
Regarding `CCN1CCN(Cc2ccc(NC(=O)Nc3ccc(Oc4cc(NC)ncn4)cc3)cc2C(F)(F)F)CC1`, the Potency result in assay [1] and in assay [3] was “inactive” in each case. The Potency in assay [2] is 10.7 µM (active); in assay [4], 3.65 µM (active) and 2.35 µM (active).
For the molecule `O=C(CCc1nnc2n(Cc3ccc(Cl)cc3)c(=O)c3ccccc3n12)NCCC1=CCCCC1`, the Potency result in assay [1] and in assay [4] was “inactive” each time. The Potency in assay [2] was 7.56 µM (active); in assay [3], 4.77 µM (active).
Turning to `CC(C)CCC(=O)CC1c2ccccc2C(=O)N1c1ccc2ccc(Cl)nc2n1` (centres undefined), the Potency result in assay [1], in assay [2] and in assay [4] was “inactive” each time. Besides, in assay [3], the Potency is 1.51 µM (active).
As for `CCC(COC)n1nnc2c(Nc3ccc(OC)cc3C)nc(C)cc21` (centres undefined), the Potency result in assay [1] and in assay [4] was “inactive” throughout. For the same molecule, the Potency in assay [2] is 10.7 µM (active); in assay [3], 7.56 µM (active).
On to `CC1(C)CC(NC(=O)C(=O)Nc2ccc(Br)cc2)CC(C)(C)N1`, for which the Potency entry in assay [1], in assay [2] and in assay [3] was “inactive” throughout. In addition, in assay [4], the Potency was 8.17 µM (active).
As for `Cn1cc(S(=O)(=O)c2ccc(Cl)cc2)c2cccc(N3CCNCC3)c21`, the Potency result in assay [1] is “inactive”. The Potency in assay [2] was 13.5 µM (active); in assay [3] it was 8.49 µM (active); in assay [4], 18.3 µM (active).
Regarding `CC(C)[C@@H](CS(=O)(=O)C(C)C)N1C(=O)[C@@](C)(CC(=O)O)C[C@H](c2cccc(Cl)c2)[C@H]1c1ccc(Cl)cc1`, the Potency result in assay [1] and in assay [2] was “inactive” in each case. For the same molecule, the Potency is 15.1 µM (active) in assay [3]; 1.15 µM (active) and 833 nM (active) in assay [4].
`Cc1ccc(NC(=O)Nc2cc(C(F)(F)F)ccc2F)cc1Nc1ccc2c(c1)NC(=O)/C2=C\c1ccc[nH]1`: the Potency entry in assay [1], in assay [2] and in assay [3] was “inactive” each time. In assay [4], the Potency is 11.5 µM (active) and 16.6 µM (active).
As to `COc1cccc(C(=O)N2CCN(C(=O)COc3cccc(C)c3)CC2)c1OC`, the Potency entry in assay [1], in assay [2] and in assay [4] was “inactive” in each case. Moreover, the Potency in assay [3] is 21.3 µM (active).
As for `COc1ccc(Oc2cc(C)c(-c3csc(NC(=O)c4ccncc4)n3)c(C)c2)cc1`, the Potency entry in assay [1] was “inactive”. The Potency in assay [2] was 3.01 µM (active); in assay [3] it was 4.77 µM (active); in assay [4], 0.163 µM (active).
With `CC(C)S(=O)(=O)N[C@H]1CCOC[C@@H]1c1ccc(-c2ccc(C#N)s2)cc1`, the Potency entry in assay [1] and in assay [4] was “inactive” throughout. The Potency was 10.7 µM (active) in assay [2] and 0.213 µM (active) in assay [3].
Consider `Cc1ccccc1-n1c([C@H](C)Nc2nc(N)nc3nc[nH]c23)nc2cccc(C)c2c1=O`, for which, in assay [1], the Potency entry is “inactive”. Moreover, the Potency in assay [2] was 16.9 µM (active); in assay [3] it was 1.34 µM (active); in assay [4] it was 0.0649 µM (active).
Consider `CCCn1c(=O)c2[nH]c(-c3ccc(OCC(=O)O)cc3)nc2n(CCC)c1=O`, for which the Potency result in assay [1], in assay [2] and in assay [4] was “inactive” in each case.
For the molecule `CN(C)c1nc(NC2CCC(NC(=O)c3ccc(F)c(F)c3)CC2)nc2ccccc12` (centres undefined), in assay [1], the Potency result is “inactive”. Further, the Potency in assay [2] was 5.35 µM (active); in assay [4], 6.49 µM (active).
`CNC(=O)c1ccccc1Nc1nc(Nc2ccc(N3CCNCC3)cc2)ncc1Cl`: the Potency result in assay [1] and in assay [2] was “inactive” each time. In addition, the Potency in assay [4] was 0.103 µM (active).
As to `C=CC(=O)Nc1cccc(Nc2nc(Nc3ccc(N4CCN(C(C)=O)CC4)cc3OC)ncc2C(F)(F)F)c1`, the Potency entry in assay [1] and in assay [2] was “inactive” throughout. Further, the Potency in assay [4] was 3.65 µM (active) and 4.17 µM (active).
With `Cc1ccc(Cc2c(C)nc3nc(SCC(=O)NCCN4CCNCC4)nn3c2C)cc1`, the Potency result in assay [1], in assay [2] and in assay [4] was “inactive” in each case.
Consider `CC(C)c1cc(CNc2nc(Nc3cc(C4CC4)[nH]n3)cc(N3CCN(C)CC3)n2)on1`, for which the Potency result in assay [1] is “inactive”. For the same molecule, the Potency in assay [2] was 2.68 µM (active); in assay [4], 64.9 nM (active) and 525 nM (active).
For the molecule `CC1(C)CCC(C)(C)c2cc(C3(c4ccc(C(=O)O)cc4)OCCO3)ccc21`, the Potency entry in assay [1], in assay [2] and in assay [4] was “inactive” each time.
With `CN(C)C(=O)NC1CCC(CCN2CCN(c3cccc(Cl)c3Cl)CC2)CC1` (centres undefined), the Potency entry in assay [1] is “inactive”. In assay [2], the Potency was 12 µM (active). In addition, the activity change, negative = viability loss in assay [4] is 3.61% [at 9.23 µM].
In the case of `C=CC(=O)Nc1cccc(CN2C(=O)N(c3c(Cl)c(OC)cc(OC)c3Cl)Cc3cnc(NCCCCN(CC)CC)nc32)c1`, the Potency entry in assay [1] is “inactive”. For the same molecule, the figures for the Potency in assay [2] and in assay [4] were 21.3 µM (active) and 2.05 µM (active), respectively.
